Measurements: the supplement of paper PMC10849652
Targets with a hit are over-represented here; the source holds about 8,800 in all. About 0.5% of all pairs of compound and target were hits.

These targets were tested with C1CCN(C1)C(=O)NC2=CC=CC(=C2)NC3=NC=C(C(=N3)NCCC4=CN=CN4)Br (assay: log2 fold change, soluble protein after heating vs DMSO (PISA); higher = thermal stabilisation; K562 lysate, 10 uM; active = over 0.2 and 3.5 SD of the protein, either way, in both replicates (recomputed)).
Procedure, shortened: (§1)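 A 30 min treatment with 10 μM compound was applied to crude K562 extract at 1 mg/mL protein in PBS pH 7.4 with 1 mM MgCl2. Heating for 3 min spanned 48°C-58°C, after which aliquots were pooled, adjusted to 0.5% NP-40 at 4°C and spun at 21,000xg for 90 min. TMTpro 16plex LC-MS/MS of the supernatant, with channel sums equalised, gave values recorded as log-two fold change in thermal stability against solvent controls, from duplicates.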

Chain of UniProt O95715 (O95715 whole entry, looked up): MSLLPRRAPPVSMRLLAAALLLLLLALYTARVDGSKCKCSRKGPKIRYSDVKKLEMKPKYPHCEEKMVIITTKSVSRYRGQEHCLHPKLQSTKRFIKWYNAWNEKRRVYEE
Chain of UniProt Q9BSY9 (Q9BSY9 whole entry, looked up): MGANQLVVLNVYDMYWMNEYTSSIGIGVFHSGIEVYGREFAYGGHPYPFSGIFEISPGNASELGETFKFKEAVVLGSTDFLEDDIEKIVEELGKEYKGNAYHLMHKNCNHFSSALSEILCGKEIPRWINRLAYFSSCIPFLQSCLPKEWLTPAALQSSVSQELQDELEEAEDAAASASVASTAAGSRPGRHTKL
Chain of UniProt P57737 (P57737 whole entry, looked up): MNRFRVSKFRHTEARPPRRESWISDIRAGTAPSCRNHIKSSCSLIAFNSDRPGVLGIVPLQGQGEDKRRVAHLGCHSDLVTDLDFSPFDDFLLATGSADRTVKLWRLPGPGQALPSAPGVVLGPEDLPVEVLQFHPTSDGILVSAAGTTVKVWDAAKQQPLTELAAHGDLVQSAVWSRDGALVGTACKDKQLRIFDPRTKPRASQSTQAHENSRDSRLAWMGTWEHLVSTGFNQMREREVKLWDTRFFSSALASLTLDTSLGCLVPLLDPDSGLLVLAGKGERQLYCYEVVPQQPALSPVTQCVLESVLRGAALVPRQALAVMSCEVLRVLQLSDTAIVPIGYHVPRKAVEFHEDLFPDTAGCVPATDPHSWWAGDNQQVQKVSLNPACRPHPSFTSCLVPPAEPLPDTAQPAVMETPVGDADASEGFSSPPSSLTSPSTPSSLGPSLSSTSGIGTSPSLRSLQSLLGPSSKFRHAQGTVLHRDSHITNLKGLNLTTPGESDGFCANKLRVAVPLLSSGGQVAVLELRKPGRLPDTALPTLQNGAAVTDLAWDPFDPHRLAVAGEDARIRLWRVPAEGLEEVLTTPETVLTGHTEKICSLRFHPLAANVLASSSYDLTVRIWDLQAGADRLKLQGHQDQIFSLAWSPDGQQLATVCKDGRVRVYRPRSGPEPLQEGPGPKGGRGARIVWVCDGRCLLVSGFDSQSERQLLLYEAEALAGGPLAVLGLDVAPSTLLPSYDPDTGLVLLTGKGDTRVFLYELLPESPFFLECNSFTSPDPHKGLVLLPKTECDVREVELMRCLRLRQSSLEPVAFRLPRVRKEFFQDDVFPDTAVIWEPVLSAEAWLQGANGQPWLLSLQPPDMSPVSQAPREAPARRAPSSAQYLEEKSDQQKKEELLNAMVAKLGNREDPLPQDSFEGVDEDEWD
Chain of UniProt P48730 (P48730 whole entry, looked up): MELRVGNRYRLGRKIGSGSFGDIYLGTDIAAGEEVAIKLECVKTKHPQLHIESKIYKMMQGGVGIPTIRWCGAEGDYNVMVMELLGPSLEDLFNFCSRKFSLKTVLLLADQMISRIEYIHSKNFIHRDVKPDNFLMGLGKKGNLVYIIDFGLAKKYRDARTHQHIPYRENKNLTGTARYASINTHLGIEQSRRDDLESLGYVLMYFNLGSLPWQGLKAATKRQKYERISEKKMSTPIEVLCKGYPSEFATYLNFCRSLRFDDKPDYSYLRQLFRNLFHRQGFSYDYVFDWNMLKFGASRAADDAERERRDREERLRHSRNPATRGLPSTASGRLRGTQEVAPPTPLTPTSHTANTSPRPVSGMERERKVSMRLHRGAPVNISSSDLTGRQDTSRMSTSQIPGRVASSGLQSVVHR
Chain of UniProt G9CGD6 (G9CGD6 whole entry, looked up): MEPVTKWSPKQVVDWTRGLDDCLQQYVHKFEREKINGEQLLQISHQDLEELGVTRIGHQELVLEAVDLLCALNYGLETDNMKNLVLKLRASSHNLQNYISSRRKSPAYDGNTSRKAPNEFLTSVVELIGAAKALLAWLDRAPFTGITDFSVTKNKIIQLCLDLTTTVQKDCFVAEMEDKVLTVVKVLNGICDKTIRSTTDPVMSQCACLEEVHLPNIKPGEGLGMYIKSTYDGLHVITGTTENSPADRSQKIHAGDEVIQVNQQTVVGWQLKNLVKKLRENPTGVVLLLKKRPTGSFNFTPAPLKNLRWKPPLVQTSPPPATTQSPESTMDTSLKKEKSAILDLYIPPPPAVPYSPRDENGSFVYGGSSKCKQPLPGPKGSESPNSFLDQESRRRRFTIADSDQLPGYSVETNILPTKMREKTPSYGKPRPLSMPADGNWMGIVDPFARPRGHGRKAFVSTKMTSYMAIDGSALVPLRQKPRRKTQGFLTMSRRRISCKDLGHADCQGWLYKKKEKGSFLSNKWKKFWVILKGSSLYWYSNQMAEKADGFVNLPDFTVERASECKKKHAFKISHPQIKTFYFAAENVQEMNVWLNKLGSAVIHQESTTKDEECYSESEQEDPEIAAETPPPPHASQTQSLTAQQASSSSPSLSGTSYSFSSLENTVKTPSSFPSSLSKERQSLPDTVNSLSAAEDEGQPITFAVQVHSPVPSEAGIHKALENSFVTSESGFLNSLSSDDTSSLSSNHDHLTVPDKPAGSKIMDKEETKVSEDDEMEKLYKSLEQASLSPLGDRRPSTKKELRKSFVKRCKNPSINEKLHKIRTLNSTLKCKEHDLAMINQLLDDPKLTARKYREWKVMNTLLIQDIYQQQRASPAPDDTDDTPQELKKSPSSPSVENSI
Chain of UniProt Q7L7V1 (Q7L7V1 whole entry, looked up): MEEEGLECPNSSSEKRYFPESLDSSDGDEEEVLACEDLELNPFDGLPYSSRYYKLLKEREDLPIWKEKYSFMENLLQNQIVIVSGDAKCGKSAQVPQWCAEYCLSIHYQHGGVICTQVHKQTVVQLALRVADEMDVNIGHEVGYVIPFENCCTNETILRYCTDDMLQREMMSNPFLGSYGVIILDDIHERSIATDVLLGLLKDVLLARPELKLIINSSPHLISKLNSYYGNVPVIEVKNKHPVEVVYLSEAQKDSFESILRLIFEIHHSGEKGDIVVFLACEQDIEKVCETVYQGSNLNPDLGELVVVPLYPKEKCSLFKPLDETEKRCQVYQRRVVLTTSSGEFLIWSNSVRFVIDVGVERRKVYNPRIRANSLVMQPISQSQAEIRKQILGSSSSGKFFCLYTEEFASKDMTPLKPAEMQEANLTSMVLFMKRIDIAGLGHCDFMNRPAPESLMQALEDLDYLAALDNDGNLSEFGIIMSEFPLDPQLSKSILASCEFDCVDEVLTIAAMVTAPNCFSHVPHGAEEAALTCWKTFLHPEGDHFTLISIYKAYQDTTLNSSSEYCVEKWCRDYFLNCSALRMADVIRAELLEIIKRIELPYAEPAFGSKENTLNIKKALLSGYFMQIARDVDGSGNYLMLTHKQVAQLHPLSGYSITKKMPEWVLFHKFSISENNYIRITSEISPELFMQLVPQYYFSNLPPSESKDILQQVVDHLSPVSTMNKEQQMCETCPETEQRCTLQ
Chain of UniProt P50570 (P50570 whole entry, looked up): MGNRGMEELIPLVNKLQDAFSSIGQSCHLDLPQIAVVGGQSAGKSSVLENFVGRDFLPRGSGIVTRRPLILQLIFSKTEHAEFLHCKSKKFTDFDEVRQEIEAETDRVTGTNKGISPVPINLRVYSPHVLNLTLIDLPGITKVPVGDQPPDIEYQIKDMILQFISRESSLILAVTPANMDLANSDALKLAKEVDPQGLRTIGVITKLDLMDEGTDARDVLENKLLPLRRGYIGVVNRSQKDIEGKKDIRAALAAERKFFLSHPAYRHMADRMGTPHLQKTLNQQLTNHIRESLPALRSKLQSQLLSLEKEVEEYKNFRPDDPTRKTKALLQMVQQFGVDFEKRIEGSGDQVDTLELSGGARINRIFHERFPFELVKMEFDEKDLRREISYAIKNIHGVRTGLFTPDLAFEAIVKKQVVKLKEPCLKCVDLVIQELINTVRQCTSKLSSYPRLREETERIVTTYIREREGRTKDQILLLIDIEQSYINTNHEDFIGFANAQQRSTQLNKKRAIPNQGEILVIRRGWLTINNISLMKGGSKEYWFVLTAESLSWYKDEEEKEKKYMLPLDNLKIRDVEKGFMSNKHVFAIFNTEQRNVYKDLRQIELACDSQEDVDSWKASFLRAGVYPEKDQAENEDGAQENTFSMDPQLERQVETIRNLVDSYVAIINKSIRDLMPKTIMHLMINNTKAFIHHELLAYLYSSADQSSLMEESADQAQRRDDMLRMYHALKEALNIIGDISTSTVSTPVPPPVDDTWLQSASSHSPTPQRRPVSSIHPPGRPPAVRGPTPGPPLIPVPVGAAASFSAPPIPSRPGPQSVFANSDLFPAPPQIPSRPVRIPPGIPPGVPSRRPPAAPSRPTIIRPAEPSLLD
Chain of UniProt Q9BW66 (Q9BW66 whole entry, looked up): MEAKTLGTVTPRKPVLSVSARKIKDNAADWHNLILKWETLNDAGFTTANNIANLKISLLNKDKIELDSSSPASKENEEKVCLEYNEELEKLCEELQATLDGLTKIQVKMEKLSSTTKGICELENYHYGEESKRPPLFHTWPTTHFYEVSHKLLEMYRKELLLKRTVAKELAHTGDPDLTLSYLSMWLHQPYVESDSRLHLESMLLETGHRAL
Chain of UniProt O14810 (O14810 whole entry, looked up): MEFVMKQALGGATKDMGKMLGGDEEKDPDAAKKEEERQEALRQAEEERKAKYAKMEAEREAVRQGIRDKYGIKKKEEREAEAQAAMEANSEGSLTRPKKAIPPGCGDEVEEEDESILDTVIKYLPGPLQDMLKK
Chain of UniProt Q16527 (Q16527 whole entry, looked up): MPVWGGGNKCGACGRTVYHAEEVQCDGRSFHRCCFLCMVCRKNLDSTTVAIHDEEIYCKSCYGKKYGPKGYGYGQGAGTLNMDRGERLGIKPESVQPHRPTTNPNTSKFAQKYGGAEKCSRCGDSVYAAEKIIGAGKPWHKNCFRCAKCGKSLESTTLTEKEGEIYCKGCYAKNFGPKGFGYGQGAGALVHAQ

log2 fold change, inactive:
CHEK2 (UniProt O96017) 0.11
COL12A1 (UniProt Q99715) 0.059
CSNK1D (UniProt P48730) -0.031
DDR1 isoform 5 (UniProt Q08345) -0.011
DALRD3 (UniProt Q5D0E6) 0.031
CLASP2 (UniProt O75122) 0
CORO7 (UniProt P57737) -0.07
CPLX1 (UniProt O14810) 0.012
DHX32 (UniProt Q7L7V1) -0.145
CNK3/IPCEF1 isoform 2 (UniProt G9CGD6) 0.014
CLIP1 isoform 2 (UniProt P30622) 0.023
CINP isoform 3 (UniProt Q9BW66) -0.015
CXCL14 (UniProt O95715) -0.444
DNM2 isoform 4 (UniProt P50570) -0.11
DESI2 (UniProt Q9BSY9) 0.002
CSRP2 (UniProt Q16527) 0.043

What follows are targets tested with C1CN(CCC1(CC2=CC=C(C=C2)Cl)N)C3=NC=NC4=C3C=CN4 in the same assay as above.
Procedure, shortened: as §1

log2 fold change, inactive:
CHEK2 (UniProt O96017) -0.035
COL12A1 (UniProt Q99715) 0.065
CSNK1D (UniProt P48730) 0.013
DDR1 isoform 5 (UniProt Q08345) -0.016
DALRD3 (UniProt Q5D0E6) -0.068
CLASP2 (UniProt O75122) 0.023
CORO7 (UniProt P57737) 0.064
CPLX1 (UniProt O14810) -0.048
DHX32 (UniProt Q7L7V1) 0.044
CNK3/IPCEF1 isoform 2 (UniProt G9CGD6) -0.048
CLIP1 isoform 2 (UniProt P30622) 0.023
CINP isoform 3 (UniProt Q9BW66) -0.056
CXCL14 (UniProt O95715) 0.119
DNM2 isoform 4 (UniProt P50570) -0.011
DESI2 (UniProt Q9BSY9) 0.067
CSRP2 (UniProt Q16527) -0.003
